Among the test systems are T-47D breast; BT-549 breast; MDA-MB-435 melanoma; SW-620 colon; MCF7 breast; HCT-116 colon; HCC-2998 colon; KM12 colon.
What all share (experiment): NCI-60 one-dose screen, 48 h (100 = growth as untreated, 0 = no growth, -100 = all killed)
Holding throughout (settings): 10 µM unless noted

“And” between values parts separate entries of the source, which are not always exact repeats. Equal values may be shown once. This is part of a sample that, as a whole, favours compounds with a hit. Of some 83,000 tested, about 20% had one in any assay.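 Growth was measured after 48 h exposure to one concentration of compound in 96-well plates. Values under 10 count as active.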 The source made the active and inactive calls.

Consider `CC[N+](CC)(CC(=O)Nc1c(C)cccc1C)Cc1ccccc1`, for which the growth in the assay with T-47D breast is 86.9% (inactive) and 95.1% (inactive); with BT-549 breast, 63.8% (inactive) and 106% (inactive); in the assay on MDA-MB-435 melanoma it was 94.7% (inactive) and 99.3% (inactive); with SW-620 colon, 90.1% (inactive) and 97.1% (inactive); in the assay with MCF7 breast, 95.7% (inactive) and 99.8% (inactive); in the assay with HCT-116 colon, 97.3% (inactive) and 100% (inactive). Further, the growth is 102% (inactive) in the assay on HCC-2998 colon; 101% (inactive) and 88.9% (inactive) in the assay with KM12 colon.
Take `N#CC(C#N)=C/C=C/c1cccc([N+](=O)[O-])c1`: the growth in the assay with T-47D breast is 39.1% (inactive) and 17% (inactive); in the assay with BT-549 breast, 57.1% (inactive); in the assay on MDA-MB-435 melanoma, 6.2% (active) and -53.1% (active); in the assay on SW-620 colon it was 2.75% (active) and -71.6% (active); in the assay with MCF7 breast, 32.4% (inactive) and 18% (inactive); with HCT-116 colon it was -64.6% (active) and -91.7% (active). The growth in the assay with HCC-2998 colon is -79.1% (active) and -79.8% (active); with KM12 colon it was 8.85% (active) and -76.4% (active).
`COc1cc2nc(N3CCC[C@@H](NC(=O)C4COc5ccccc5O4)C3)nc(N)c2cc1OC` (some centres not stated): the growth with T-47D breast was 92.2% (inactive) and 90.3% (inactive); in the assay with BT-549 breast it was 107% (inactive) and 113% (inactive); in the assay on MDA-MB-435 melanoma, 96.9% (inactive) and 99.5% (inactive); with SW-620 colon, 100% (inactive) and 107% (inactive); in the assay with MCF7 breast it was 100% (inactive) and 98.9% (inactive); with HCT-116 colon it was 95.9% (inactive) and 95.2% (inactive). For the same molecule, the growth in the assay with HCC-2998 colon is 104% (inactive) and 98.3% (inactive); in the assay with KM12 colon it was 104% (inactive) and 103% (inactive).
Regarding `Cn1cc(-c2cc3c(Nc4ccc(CC(=O)Nc5cc(C(C)(C)C)on5)cc4)ncnc3[nH]2)cn1`, the growth in the assay with T-47D breast was -1.6% (active) and -13.9% (active); in the assay with BT-549 breast it was -15% (active) and -15.8% (active); in the assay on MDA-MB-435 melanoma it was -42.3% (active) and -0.328% (active); in the assay with SW-620 colon it was -7.24% (active) and 1.5% (active); in the assay with MCF7 breast it was 4.99% (active) and 7.91% (active); in the assay with HCT-116 colon, 0.379% (active) and 1.42% (active). Besides, the growth in the assay with HCC-2998 colon was -10.8% (active) and -2.61% (active); in the assay on KM12 colon, -20.7% (active) and 3.37% (active).
As for `O=C(CN1CCOCC1)N1CCOCC1`, the growth was 110% (inactive) and 101% (inactive) with T-47D breast; 96.9% (inactive) in the assay on BT-549 breast; 116% (inactive) and 101% (inactive) with MDA-MB-435 melanoma; 105% (inactive) and 109% (inactive) with SW-620 colon; 110% (inactive) and 105% (inactive) in the assay with MCF7 breast; 104% (inactive) and 107% (inactive) in the assay on HCT-116 colon. Also, the growth in the assay with HCC-2998 colon was 104% (inactive) and 105% (inactive); with KM12 colon, 110% (inactive) and 106% (inactive).
On to `CC1=CCC2CC1C2(C)C` (configuration not stated), for which the growth was 105% (inactive) and 102% (inactive) with T-47D breast; 71.6% (inactive) and 68.8% (inactive) with BT-549 breast; 98.3% (inactive) and 94.2% (inactive) with MDA-MB-435 melanoma; 101% (inactive) and 103% (inactive) in the assay with SW-620 colon; 98.1% (inactive) and 91.6% (inactive) in the assay on MCF7 breast; 92.2% (inactive) with HCT-116 colon. Further, the growth is 42.3% (inactive) in the assay with HCC-2998 colon; 100% (inactive) and 110% (inactive) in the assay with KM12 colon.
`OCCN1CCN(CCO)CC1`: the growth with T-47D breast is 89.8% (inactive) and 86% (inactive) and 118% (inactive); with BT-549 breast, 110% (inactive) and 89.5% (inactive) and 102% (inactive); in the assay with MDA-MB-435 melanoma it was 113% (inactive) and 99.8% (inactive) and 115% (inactive); with SW-620 colon it was 99.5% (inactive) and 103% (inactive); with MCF7 breast, 95.5% (inactive) and 95.1% (inactive) and 107% (inactive); in the assay on HCT-116 colon, 104% (inactive) and 87.9% (inactive) and 98.8% (inactive). The growth in the assay on HCC-2998 colon was 102% (inactive) and 95.7% (inactive) and 107% (inactive); with KM12 colon, 108% (inactive) and 96.8% (inactive) and 109% (inactive).
For `CC1=NN(c2ccccc2)C(=O)C1C(=O)c1ccccc1` (configuration not stated), the growth with T-47D breast is 86.9% (inactive); with BT-549 breast, 103% (inactive); in the assay with MDA-MB-435 melanoma, 104% (inactive); in the assay with SW-620 colon it was 101% (inactive); with MCF7 breast, 86% (inactive); with HCT-116 colon, 98.3% (inactive). Besides, the values for the growth in the assay with HCC-2998 colon and with KM12 colon were 90.5% (inactive) and 93.2% (inactive), respectively.
For `CCN(CC)CCCC(C)N(Cc1ccccc1)CC(O)c1ccc(Cl)cc1` (configuration not stated), the growth in the assay with T-47D breast was 94.5% (inactive) and 91.3% (inactive); with BT-549 breast it was 110% (inactive) and 102% (inactive); in the assay with MDA-MB-435 melanoma it was 116% (inactive) and 107% (inactive); in the assay on SW-620 colon, 98.8% (inactive) and 113% (inactive); in the assay with MCF7 breast it was 105% (inactive) and 99.3% (inactive); in the assay on HCT-116 colon it was 102% (inactive) and 100% (inactive). Further, the growth with HCC-2998 colon was 101% (inactive); in the assay with KM12 colon it was 103% (inactive) and 101% (inactive).

Values taken from PubChem BioAssay (NCI).
